# According to ChEMBL document CHEMBL3988442, “University of Dundee, Small-Polar-MMV Screening Library” (2021):
# Screen size: about 66,000 compounds; about 960 (1.5%) showed an effect of 50% or more. Only a selection was taken, and strong results are over-represented in it overall.
# Tested on: Trypanosoma brucei
# Test: Trypanosoma brucei 72 hour study
# Format: functional, organism-based
# Set-up: scale not given: in the data most compounds retested in dose-response had high values
smiles,measurement,setting,value
CC(C)N1CCC2(CCNCC2)C1=O.Cl,Percent Effect,"30.3 µM, […]",-13.71%
Cc1cccc(CN2C(=O)CCC23CCN(c2ncc(F)cn2)CC3)n1.O=C(O)C(F)(F)F,Percent Effect,"30.3 µM, […]",6.517%
O=C(Nc1cnccn1)[C@H]1CO[C@H]2CCN(c3ncc(F)cn3)C[C@H]2C1.O=C(O)C(F)(F)F,Percent Effect,"30.3 µM, […]",-3.537%
Cc1cccc(CN2C(=O)CCC23CCN(c2ccccn2)CC3)n1.O=C(O)C(F)(F)F.O=C(O)C(F)(F)F,Percent Effect,"30.3 µM, […]",-36.28%
COc1ccccc1C(=O)NCCC(=O)Nc1c(C)nn(C)c1C,Percent Effect,"30 µM, 30.03 µM",-36.41%
CCC(C)C(=O)Nc1ccc2oc(=O)n(CCN(C)C)c2c1 (stereo not given),Percent Effect,"30 µM, 30.03 µM",-15.08%
Cc1cn2c(n1)C(CNCC1=Cc3cc(Cl)ccc3OC1)CCC2 (stereo not given),Percent Effect,"30.3 µM, […]",99.66%
Cc1cn2c(n1)C(CNCc1ccc(C)s1)CCC2 (stereo not given),Percent Effect,"30.3 µM, […]",-3.779%
Cc1cn2c(n1)C(CNCC1=Cc3ccccc3OC1)CCC2 (stereo not given),Percent Effect,"30.3 µM, […]",49.61%
O=C(Cc1cccc(F)c1)N1CCc2ncnc(NC3CCC3)c2CC1,Percent Effect,"30.3 µM, […]",-72.72%
CN(C)C(=O)N1CCC2(CC1)CCN(c1ncccn1)C2.O=C(O)C(F)(F)F,Percent Effect,"30.3 µM, […]",-41.17%
Cc1ncsc1-c1nnc(C2CCN(Cc3ccc(Cl)cc3)CC2)o1,Percent Effect,"30.3 µM, […]",0.5336%
Cc1ccsc1-c1nnc(C2CCN(Cc3ccc(F)cc3)CC2)o1,Percent Effect,"30.3 µM, […]",56.66%
Cc1ncsc1-c1nnc(C2CCN(Cc3ccc(F)cc3)CC2)o1,Percent Effect,"30.3 µM, […]",-21.24%
CN(C)C(=O)COCc1cncc2c1CCN(C1CCOCC1)C2.O=C(O)C(F)(F)F.O=C(O)C(F)(F)F,Percent Effect,"30.3 µM, […]",-55.36%
O=C1CC(c2cccc(Cl)c2)c2snc(C(=O)O)c2N1 (stereo not given),Percent Effect,"30.3 µM, […]",-31.06%
Cc1ccccc1C(=O)Nc1ccc(OC2CCN(C)CC2)cc1,Percent Effect,"30 µM, 30.03 µM",-8.393%
CN1CCC(Oc2ccc(NC(=O)c3ccccc3Br)cc2)CC1,Percent Effect,"30 µM, 30.03 µM",65.56%
COc1ccccc1C(=O)Nc1ccc(OC2CCN(C)CC2)cc1,Percent Effect,"30 µM, 30.03 µM",-32.85%
Cl.O=C(NCC1CCCO1)c1cc(-c2ccncc2)c2cnccc2n1 (stereo not given),Percent Effect,"30.3 µM, […]",-19.01%
CC1=Nc2c(c(=O)[nH]n2C(C)C)C(c2ccc3ncccc3c2)S1 (stereo not given),Percent Effect,"30 µM, 30.03 µM",-30.02%
CC(Cn1cccn1)NCc1nc(-c2cccc(Cl)c2)no1 (stereo not given),Percent Effect,"30 µM, 30.03 µM",53.11%
CC(Cn1cccn1)NCc1nc(-c2cccnc2)no1 (stereo not given),Percent Effect,"30 µM, 30.03 µM",5.913%
CC(Cn1cccn1)NCc1nc(-c2ccc3c(c2)OCO3)no1 (stereo not given),Percent Effect,"30.3 µM, […]",-4.603%
Cc1nc(N)sc1C(=O)N1CCCC(c2nccn2CCCN(C)C)C1 (stereo not given),Percent Effect,"30 µM, 30.03 µM",50.48%
CCn1ccnc1C1CCCN(C(=O)c2sc(C)nc2C)C1 (stereo not given),Percent Effect,"30 µM, 30.03 µM",-29.7%
Cc1cc(C)nc(N2CCCC(c3nccn3CCCN(C)C)C2)c1 (stereo not given),Percent Effect,"30 µM, 30.03 µM",-17.07%
N#CCc1cccc(C(=O)N2CCN(CC(O)c3ccccc3)CC2)c1 (stereo not given),Percent Effect,"30.3 µM, […]",6.868%
same,Percent Effect,"10 mM, 10 mM as filed; unlikely as a test dose",-3.185%
Cc1ccc(CNCC2CCN(CC(O)c3ccccc3)CC2)o1 (stereo not given),Percent Effect,10 µM,51.2%
same,Percent Effect,"30.3 µM, […]",70.09%
Cc1ncccc1CNCC1CCN(CC(O)c2ccccc2)CC1 (stereo not given),Percent Effect,"30 µM, 30.03 µM",36.2%
CCn1ccnc1CNCC1CCN(CC(O)c2ccccc2)CC1 (stereo not given),Percent Effect,"30 µM, 30.03 µM",95.36%
OC(CN1CCC(CNCc2ccccn2)CC1)c1ccccc1 (stereo not given),Percent Effect,10 µM,-26.34%
same,Percent Effect,"30.3 µM, […]",32.19%
CCn1ccnc1CN1CCN(CC(O)c2ccccc2)CC1 (stereo not given),Percent Effect,"30 µM, 30.03 µM",-18.29%
Cc1noc(C)c1CNCC1CCN(CC(O)c2ccccc2)CC1 (stereo not given),Percent Effect,"30 µM, 30.03 µM",39.8%
CN(C)CCOC[C@H]1CC[C@H]2[C@H](CCN2C(=O)c2ccoc2)O1.O=C(O)C(F)(F)F,Percent Effect,"30 µM, 30.03 µM",21.89%
Cc1cnn(CC2CCCN2C(=O)c2cn(C)c3ccccc23)c1 (stereo not given),Percent Effect,10 µM,-33.63%
Cc1ccc(-c2cc(CNc3ncnc4c3CCNCC4)no2)cc1,Percent Effect,"30 µM, 30.03 µM",31.3%
CSc1ccc(CN(C)Cc2noc(C(C)(C)C)n2)cc1,Percent Effect,"30 µM, 30.03 µM",-12.59%
Cc1ccc2c(n1)N(CCn1cccn1)CCN(CC1CC1)C2.O=C(O)C(F)(F)F.O=C(O)C(F)(F)F,Percent Effect,"30.3 µM, […]",-30.39%
CS(=O)(=O)N1CCC(CNC(=O)C2CCCC2)CC1,Percent Effect,"30 µM, 30.03 µM",-35.01%
Cc1cc(C)c(C#N)c(N2CCC3(CCCN(CCO)C3=O)C2)n1 (stereo not given),Percent Effect,"30 µM, 30.03 µM",-17.57%
Cc1cc(N2CCC3(CCCN(CCO)C3=O)C2)nc(C)c1C#N (stereo not given),Percent Effect,"30 µM, 30.03 µM",-51.69%
COCCN1CCCC2(CCN(c3cc(C)c(C#N)c(C)n3)C2)C1=O (stereo not given),Percent Effect,"30 µM, 30.03 µM",50.02%
Cn1cccc1C(=O)N1CCC2(CCN(C(=O)c3cccnc3)C2)CC1.O=C(O)C(F)(F)F,Percent Effect,"30.3 µM, […]",-55.95%
CC1c2ncc(CNC(=O)C3CC3)n2CCN1Cc1ccncc1.O=C(O)C(F)(F)F.O=C(O)C(F)(F)F (stereo not given),Percent Effect,"30.3 µM, […]",-14.67%
C[C@@H]1C(=O)NC[C@H]2CN(CCc3ccccc3)C[C@H]21.O=C(O)C(F)(F)F,Percent Effect,"30.3 µM, […]",-1.404%
CCc1nc(CN(C(C)=O)C2CCN(CCc3ccccn3)C2)no1 (stereo not given),Percent Effect,10 µM,65.29%
CCc1nc(CN(C(C)=O)C2CCN(CCc3ccccc3)C2)no1 (stereo not given),Percent Effect,10 µM,-54.25%
CCc1nc(CN(C)C2CCN(CCc3ccccn3)C2)no1 (stereo not given),Percent Effect,"30 µM, 30.03 µM",3.156%
Cc1ccc(CN2C[C@@H]3[C@@H](C(=O)NCC4CC4)CCS(=O)(=O)[C@@H]3C2)cc1.O=C(O)C(F)(F)F,Percent Effect,"30.3 µM, […]",-76.84%
O=C1C[C@H]2CC[C@@H](CN1)N2C(=O)Cc1ccsc1,Percent Effect,"30.3 µM, […]",-6.652%
CN(C)C(=O)COCc1cncc2c1CCN(Cc1ccccn1)C2.O=C(O)C(F)(F)F.O=C(O)C(F)(F)F,Percent Effect,"30.3 µM, […]",-50.95%
O=C(NC1CC1)[C@@H]1CCO[C@@H]2CCN(CCc3ccccc3)C[C@@H]21.O=C(O)C(F)(F)F,Percent Effect,"30.3 µM, […]",-14.39%
CC(C)n1c2ccccc2c2c1cc(C(=O)N(C)C)n2C,Percent Effect,"30.3 µM, […]",-58.05%
CC(CNC(=O)c1ccc(C#N)cc1)N1CCc2ccccc21 (stereo not given),Percent Effect,"30.3 µM, […]",1.685%
COc1ccc(NC(=O)NCC(C)N2CCc3ccccc32)cc1 (stereo not given),Percent Effect,"30.3 µM, […]",-7.739%
CC(CNC(=O)Nc1ccc(C#N)cc1)N1CCc2ccccc21 (stereo not given),Percent Effect,"30.3 µM, […]",100.3%
CC(=O)Nc1c(C)noc1/C=C\c1ccc(S(=O)(=O)NC2CC2)cc1,Percent Effect,"30.3 µM, […]",-2.674%
c1ccc(CCN2CCCC2c2cccc(Nc3nccs3)n2)cc1 (stereo not given),Percent Effect,"30.3 µM, […]",29.28%
COCC(=O)N1CCCCC1c1ccnc(Nc2ncc(C)s2)n1 (stereo not given),Percent Effect,"30.3 µM, […]",16.03%
COCC(=O)N1CCCC1c1cccc(Nc2ncc(C)s2)n1 (stereo not given),Percent Effect,"30.3 µM, […]",85.92%
Cc1cnc(Nc2cccc(C3CCCN3C(=O)CO)n2)s1 (stereo not given),Percent Effect,"30.3 µM, […]",28.67%
CS(=O)(=O)N1CCCC1c1cccc(Nc2nccs2)n1 (stereo not given),Percent Effect,"30.3 µM, […]",92.1%
Cc1ccccc1CN1CCCC1c1cccc(Nc2nccs2)n1 (stereo not given),Percent Effect,"30.3 µM, […]",5.594%
Cc1nnc2n1CCN(C(=O)CN(C)Cc1ccccc1)C2,Percent Effect,"30.3 µM, […]",-14.91%
O=C(NCC1CCOCC1)[C@@H]1CC[C@@H]2[C@@H](CCN2Cc2ccncc2)O1.O=C(O)C(F)(F)F.O=C(O)C(F)(F)F,Percent Effect,"30.3 µM, […]",-62.66%
CCc1noc(CCC(=O)N[C@@H]2CC[C@@H](n3ccnc3C)[C@@H]2O)n1,Percent Effect,"30.3 µM, […]",-7.313%
O=C(O)C(F)(F)F.c1coc(CN2CCO[C@H]3[C@H](OCC4CC4)CC[C@@H]32)c1,Percent Effect,"30.3 µM, […]",0.4404%
Oc1c(F)cc(CNc2cccc(-c3nnc[nH]3)c2)cc1F,Percent Effect,"30 µM, 30.03 µM",-51.33%
Oc1ccc(Br)c(CNc2cccc(-c3nnc[nH]3)c2)c1,Percent Effect,"30 µM, 30.03 µM",56.16%
c1cc(NCc2ccsc2)cc(-c2nnc[nH]2)c1,Percent Effect,"30 µM, 30.03 µM",-50.24%
CCCc1nc2c(c(C)c(C)n2Cc2cccnc2)c(N)c1CC,Percent Effect,"30.3 µM, […]",26.57%
CCCc1nc2c(c(C)c(C)n2Cc2ccncc2)c(N)c1CC,Percent Effect,"30.3 µM, […]",11.66%
CCCc1nc2c(c(C)c(C)n2Cc2ccccn2)c(N)c1CC,Percent Effect,"30.3 µM, […]",99.32%
COc1cccc(-c2noc(C3CCN(Cc4ccc(C)cc4)C3)n2)c1.Cl (stereo not given),Percent Effect,"30.3 µM, […]",4.598%
Cc1nc(=O)c2ccccc2n1C1=CCN(CC(=O)N2CCCC2)CC1,Percent Effect,"30.3 µM, […]",9.131%
CCN1CCC2(CC1)OCCN2C(=O)c1ccc(OC)c(Cl)c1.Cl,Percent Effect,"30 µM, 30.03 µM",50.46%
COc1ccc(C(=O)N2C[C@@H](CN3CCCCC3)[C@@H](CO)C2)cc1Cl,Percent Effect,"30 µM, 30.03 µM",22.63%
COc1cc(C(=O)N2CCCS2(=O)=O)cc(Cl)c1OC,Percent Effect,"30 µM, 30.03 µM",-12.01%
COCC1CC2(CCN(C(=O)c3ccc(OC)c(Cl)c3)CC2)CO1 (stereo not given),Percent Effect,"30 µM, 30.03 µM",-6.719%
CCN1CCC2(CC1)OCCN2C(=O)c1cc(Cl)c(OC)c(Cl)c1.Cl,Percent Effect,"30 µM, 30.03 µM",89.37%
CCCOc1c(Cl)cc(C(=O)N2CCOC23CCN(C)CC3)cc1Cl,Percent Effect,"30 µM, 30.03 µM",-15.42%
COc1ccc(-c2cc3nn(CC(=O)NC(C)C)c(=O)n3c(C)n2)cc1,Percent Effect,"30 µM, 30.03 µM",-13.21%
Cc1cc(C)cc(CN2CCN(Cc3cccc(CCN)c3)CC2=O)c1,Percent Effect,"30 µM, 30.03 µM",35.33%
CCc1cc(CN2C[C@H]3CC[C@@H]2CN(C2Cc4ccccc4C2)C3)on1,Percent Effect,"30 µM, 30.03 µM",10.13%
Cc1nnc(CN2CCCC2c2ccc(Cl)c(Cl)c2)o1 (stereo not given),Percent Effect,"30.3 µM, […]",3.085%
Cc1nnc(CN2CCCC2c2ccc(C(C)(C)C)cc2)o1 (stereo not given),Percent Effect,"30.3 µM, […]",86.15%
Cc1nnc(CN2CCCC2c2ccsc2)o1 (stereo not given),Percent Effect,"30.3 µM, […]",-40.61%
Cc1ccc(CN(CCCn2ccnc2)Cc2cc(F)ccc2F)s1.O=C(O)CC(O)(CC(=O)O)C(=O)O,Percent Effect,"30.3 µM, […]",-12.95%
Cc1ccccc1-n1cnnc1SCC1CCCCO1 (stereo not given),Percent Effect,"30 µM, 30.03 µM",69.07%
Cc1ccccc1-n1cnnc1SCCOCC1CCCO1 (stereo not given),Percent Effect,"30 µM, 30.03 µM",-22.78%
Cc1ccccc1-n1cnnc1SCC(=O)NCC1CCCO1 (stereo not given),Percent Effect,"30 µM, 30.03 µM",-21.19%
O=C(CCc1cccs1)N1CCCC(n2ccnc2)C1 (stereo not given),Percent Effect,10 µM,-23.55%
same,Percent Effect,"30.3 µM, […]",37.83%
Cc1cc(NC(=O)N2CCCC2C(C)(C)O)c2ncccc2c1 (stereo not given),Percent Effect,"30 µM, 30.03 µM",-36.24%
Cc1cc(NC(=O)N2CCCC2C(=O)NC2CC2)c2ncccc2c1 (stereo not given),Percent Effect,"30 µM, 30.03 µM",-28.65%
Cc1cc(NC(=O)NC2CCN(C(C)C)CC2)c2ncccc2c1,Percent Effect,"30 µM, 30.03 µM",56.47%
